Screens: PubChem BioAssay, several laboratories
Hits are enriched below; roughly 2.8% of the tested compounds scored in any of these assays.
LGR2 antag: inhibitors of bursicon-induced Drosophila LGR2 receptor cAMP signaling | HEK293 LGR2, CRE-luciferase, bursicon-stimulated, 4 h | 0.35% of 380,000 active | inhibition, % at 9.99 µM;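 active = drop in luminescence signal, shown as inhibition above about 50% in the replicate tests, limit read from the data, passing the limit was not always enough; inconclusive = probably only some replicates passing the limit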;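 note: agonist challenge used bursicon conditioned medium at about half maximal strength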
EWS-Fli block: inhibitors of EWS/Fli oncoprotein transcriptional activity. inhibition, % at 12.6 µM. 0.67% of 350,000 active. A673 NR0B1-luciferase reporter, viability-normalised;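 active = mean inhibition of at least 50% after viability correction, with every replicate also passing that limit; inconclusive = mean reaches 50% but only one of two replicates passes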;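 note: firefly luciferase signal divided by Alamar Blue viability fluorescence both relative to DMSO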
PAX8 inh HTS: lowers PAX8-driven luciferase in RMG-I cells | RMG-I TPO-luciferase reporter, SteadyGlo, 24 h | inhibition, % at 12.6 µM | 1.2% of 360,000 active;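 active = mean replicate inhibition at least 60% with every replicate also reaching 60%; inconclusive = only one of the two criteria is met; inactive = mean below 60% and not all replicates reaching 60%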;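 note: luciferase light reporting Pax8 driven TPO promoter activity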
TWEAK-Fn14 inh: inhibitors of TWEAK-Fn14 interaction signaling. AID 1159606. inhibition, % at 10 µM. TWEAK-stimulated Fn14 reporter cells, luciferase luminescence, 8 h. 2% of 360,000 active; in the data active = inhibition above about 50%
TROY signal inh: inhibitors of TROY-dependent NF-kB signaling | AID 1347056 | Q293 LMP1-TROYcd NF-kB luciferase reporter, 4 h | 0.98% of 360,000 active | inhibition, % at 10 µM;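 active = compounds whose plate-normalised and pattern-corrected inhibition of the luciferase reporter signal at the single screening dose is 50% or more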
Numbers stand for hits; – = inactive; ? = inconclusive; · = not tested or not shown; ! = not confirmed by another sample.

SMILES	LGR2 antag	EWS-Fli block	PAX8 inh HTS	TWEAK-Fn14 inh	TROY signal inh
COc1cc(C=CC(=O)c2cc(OC)c(OC)c(OC)c2)cc(OC)c1OC	57	–	96	65	–
CCOC(=O)C1=C(O)/C(=C/c2ccc(-c3ccccc3C(=O)O)o2)SC1=Nc1ccc(C)cc1	–	–	–	58	–
CN1C(=O)c2cc(NC(=O)C3CC3)ccc2OC[C@@H]2O[C@H](CC(=O)NC3CCC3)CC[C@H]21	–	–	–	·	·
O=C1/C(=C/c2cccc(Br)c2)SC(=S)N1CCC(=O)N(CCO)c1ccccc1	?	–	89.8	86.1	–
CN(N=O)c1ccc(C=C2C=Cc3ccccc32)cc1	–	–	–	–	–
O=C(Nc1ccccc1)N1CCNCC1	–	–	–	–	90
C[C@H](CO)N1C[C@H](C)[C@@H](CN(C)C)Oc2c(NC(=O)Nc3ccccc3)cccc2C1=O	–	–	–	·	·
CC(C)CC(NC(N)=O)C(=O)Nc1ccc2c(c1)OCO2 (stereo not given)	–	–	–	–	–
COc1ccc(CN(C)C[C@@H]2Oc3ccc(NC(=O)Cn4cnnn4)cc3CC(=O)N([C@H](C)CO)C[C@@H]2C)cc1	–	–	–	·	·
N#C[C@H]1[C@H](c2ccc(C#Cc3ccc(F)cc3)cc2)[C@H](CO)N1C(=O)Nc1ccc(F)cc1	–	–	–	·	·
O=[N+]([O-])c1ccccc1CN1CCN(Cc2ccc3ccccc3c2)CC1	–	–	–	64.7	–
COc1cccc(C=Nc2ccc3c(c2)OCCO3)c1O	·	·	·	80	68
NCC[C@@H]1CC[C@@H](NC(=O)Nc2ccc(F)cc2)[C@H](CO)O1	–	–	–	·	·
O=C(Nc1cccc(F)c1)N1CCCCN2[C@@H](CO)[C@@H](c3ccc(C#Cc4ccccc4)cc3)[C@@H]2C1	–	76	116	·	·
CCCCN(C)C(=O)CCC(=O)NNc1nc2ccccc2c2nc(C)nn12	–	–	–	76	–
C[C@H]1CCCCO[C@@H](CN(C)S(=O)(=O)c2ccc(F)cc2)[C@@H](C)CN([C@@H](C)CO)C(=O)c2cc(NC(=O)Nc3ccc(F)cc3)ccc2O1	–	–	–	·	·
C/C=C/c1cnc2c(c1)C(=O)N([C@@H](C)CO)C[C@@H](C)[C@H](CN(C)C(=O)CN1CCOCC1)O2	–	–	·	·	·
CO[C@H]1CN(C)C(=O)c2cc(NC(=O)C3CCCCC3)ccc2OC[C@H](C)N(Cc2nccs2)C[C@@H]1C	–	–	–	·	·
COC(=O)c1c(-c2cccc3ccccc23)csc1NC(=O)Cc1ccc(OC)c(OC)c1	·	·	·	75	–
CC1Sc2n(c3ccccc3[n+]2C)N=C1c1ccccc1 (stereo not given)	–	·	68	–	–
O=C(c1ccco1)N1CCN(C2=NS(=O)(=O)c3ccccc32)CC1	·	·	·	86	·
CCOC(=O)Cc1csc(NC(=O)c2c(O)c3ccccc3n(CC(C)C)c2=O)n1	–	–	·	53.6	–
COc1cccc(-c2ccc3c(c2)[C@H]2[C@H](CCN2S(=O)(=O)c2ccccc2F)[C@@H](CO)N3)c1	–	–	101	·	·
O=C(CCl)Nc1ccc(N=Nc2ccccc2)cc1	–	–	–	–	–
CCC(C)(C)c1ccc(OCCCC[n+]2cccc(C)c2C)c(C(C)(C)CC)c1	·	?	98	52	–
SMILES	LGR2 antag	EWS-Fli block	PAX8 inh HTS	TWEAK-Fn14 inh	TROY signal inh
Cc1ccc(-c2nnc3n2N=C(c2ccc(Br)cc2)CS3)cc1	–	–	–	–	–
COc1ccccc1NS(=O)(=O)c1cccc(C(=O)OCC(=O)Nc2cc(C)on2)c1	·	·	·	–	–
CC(C)C(=O)Nc1ccc2c(c1)C(=O)N(C)[C@H]1CC[C@@H](CC(=O)NCC3CC3)O[C@H]1CO2	–	–	–	·	·
COc1ccc(CN(C)C[C@@H]2Oc3ccc(NC(=O)Nc4c(C)noc4C)cc3CC(=O)N([C@H](C)CO)C[C@@H]2C)cc1	–	–	–	·	·
O=C(Cc1ccccn1)N[C@H]1CC[C@H](CCn2cc(-c3ccc(F)cc3)nn2)O[C@@H]1CO	–	–	·	·	·
COc1ccc([Si](C)(C)[C@@H]2[C@@H](CCO)O[C@]3(C(=O)N4c5c(cc(OC)cc53)C(C)=CC4(C)C)[C@H]2C)cc1	·	–	106.2	·	·
CC(=O)N(/N=C1\Sc2ccccc2C1=O)c1ccc(C)cc1C	·	·	·	91.3	–
Cc1noc(C)c1S(=O)(=O)Nc1ccc2c(c1)C(=O)N([C@H](C)CO)C[C@@H](C)[C@H](CN(C)Cc1ccc(C(F)(F)F)cc1)OCCCC[C@@H](C)O2	–	·	?	·	·
C[C@H](CO)N1C[C@H](C)[C@H](CN(C)Cc2ccccc2)Oc2c(NS(=O)(=O)c3ccc(F)cc3)cccc2C1=O	–	–	–	·	·
Cc1nc2nc(SCC(=O)c3cccc([N+](=O)[O-])c3)[nH]c2cc1Br	–	·	–	–	–
COC(=O)c1ccc2c(c1)C(C)(C)C(/C=C/c1ccc(O)cc1)=[N+]2C	?	·	·	94	–
Cc1ccc(NC(=O)/C=C/c2ccc(S(=O)(=O)N3CCOCC3)cc2)cc1S(=O)(=O)N(C)C	–	–	66.5	68.0	53.5
O=C(O)c1ccccc1NS(=O)(=O)c1ccc(NN=Cc2ccccc2F)c([N+](=O)[O-])c1	–	–	–	–	–
C[C@H]1CN([C@@H](C)CO)C(=O)Cc2cc(NC(=O)Nc3ccccc3)ccc2O[C@H]1CN(C)C	–	–	–	·	·
O=C(Nc1csc([N+](=O)[O-])c1)Nc1c(Cl)cccc1Cl	–	–	–	–	–
Cc1cc(N)n2ncc(-c3ccc(F)cc3)c2n1	·	·	·	–	–
Nc1nc(-c2ccc(F)cc2)cc(C(F)(F)F)n1	·	·	–	–	–
Cc1ccc(S(=O)(=O)N[C@@H]2CC[C@H](CCNC(=O)Cc3ccccn3)O[C@@H]2CO)cc1	–	–	–	·	·
O=c1cc(N=Nc2ccc(Cl)cc2)[nH]c(=O)[nH]1	–	–	–	58	–
C=CCOc1ccc2c(CC)cc(=O)oc2c1C	–	–	–	–	–
COc1ccc(-c2cc(C(F)(F)F)nc(S(C)(=O)=O)n2)cc1	·	·	·	53	–
CCCCC[C@@H](/C=C/C1C(=O)C=C[C@H]1C/C=C\CCCC(=O)OC)OC(C)=O (stereo not given in full)	–	–	–	90.7	–
CC1(C(=O)Nc2ccc3c(c2)OCCO3)CCN1C(=O)Cc1ccc(-c2ccccc2)cc1 (stereo not given)	–	–	–	74	–
CC(C)c1ccccc1-n1c(SCC(=O)N2CCc3ccccc3C2)nc2ccccc2c1=O	–	–	–	–	54
CCOc1cc(/C=N/NC(=O)c2cc(-c3cccc(OC)c3)nc3ccccc23)ccc1O	–	–	–	78.1	57.7
CN1CCN(c2ccc(NC(=O)COc3ccccc3[N+](=O)[O-])cc2)CC1	–	–	–	–	–
Cc1nccn1CC(=O)N/N=C/c1ccccc1O	–	–	–	–	–
